Shown are actives, neighbours in structure and some others; about 3.9% of the full set was active somewhere.
Vc quorum ag: inducers of Vibrio cholerae quorum light production without autoinducers, primary screen, BH1578 luxS cqsA deficient, single point. V. cholerae BH1578 lux reporter, luminescence, 6 h. activation, % at 18.7 µM. actives 0.16% (n = 350,000). AID 588436, 2011; in the data active = activation mostly above about 9.7%, no sharp cut-off; inconclusive = no clear call, values can overlap the other calls; inactive = mostly below about 3.7%
Autofluor counter: counter-screen for toxin protease inhibitors: compound fluorescence. compound autofluorescence counterscreen, microsphere flow cytometry; active compounds read high. fluorescence intensity (concentration not given with the values). actives 3.1% (n = 360,000). AID 624483; in the data active = fluorescence intensity above about 16000; inconclusive = no clear call, values can overlap the other calls
Anthrax LF prot: Bacillus anthracis LF protease inhibitors, primary screen, biochemical, multiplex microsphere, MLPCN library; actives 0.12% (n = 360,000); multiplex microsphere protease cleavage assay; inhibition, % at 10 µM; Lethal factor (Bacillus anthracis), P15917
BoNT-A LC inh2: BoNT/A light chain protease inhibitors, primary screen, biochemical, flow cytometry, MLPCN library | AID 588499, 2011 | multiplex microsphere protease substrate cleavage | actives 0.17% (n = 360,000) | Botulinum neurotoxin type A light chain protease (Clostridium botulinum A str. ATCC 3502) | inhibition, % at 10 µM
MazF activator: activators of E. coli MazEF toxin-antitoxin RNase, primary screen, biochemical, fluorescence, uHTS; Endoribonuclease toxin MazF (Escherichia coli (strain K12)), P0AE70; FAM/BHQ RNA-DNA oligo cleavage fluorescence, 5 h; activation, % at 20 µM; actives 0.32% (n = 350,000); in the data active = activation above about 50%
Target sequence (P0AE70 whole entry, looked up): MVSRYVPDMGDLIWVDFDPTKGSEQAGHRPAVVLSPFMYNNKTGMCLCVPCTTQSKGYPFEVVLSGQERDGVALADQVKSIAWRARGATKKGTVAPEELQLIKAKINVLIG
BoNT F protease: BoNT/F light chain protease inhibitors, primary screen, biochemical, flow cytometry, MLPCN library; inhibition, % at 10 µM; actives 0.22% (n = 360,000); Multiplex microsphere protease cleavage assay; in the data active = inhibition above about 35%, passing the limit was not always enough; inconclusive = no clear call, values can overlap the other calls
Numbers stand for hits. Rule as the data show it, unless noted: active = inhibition above about 30%; inconclusive = no clear call, values can overlap the other calls; inactive = below that.

How did O=C(NCc1ccco1)c1ccc(CS(=O)(=O)c2cccc(C(F)(F)F)c2)o1 do in these assays?
Vc quorum ag: inactive; Autofluor counter: 22579; Anthrax LF prot: inactive; BoNT-A LC inh2: inactive; MazF activator: inactive; BoNT F protease: inactive

What do the screens show for `CC(=O)c1c(O)cc(C)n(Nc2nc(C)cc(C)n2)c1=O`?
Vc quorum ag: inactive; Autofluor counter: 21656; Anthrax LF prot: inactive; BoNT-A LC inh2: inconclusive; MazF activator: inactive; BoNT F protease: inactive

How did Cc1cc(=O)[nH]n(CCO)c1=O do in these assays?
Vc quorum ag: inactive; Autofluor counter: inactive; Anthrax LF prot: inactive; BoNT-A LC inh2: inactive; MazF activator: inactive; BoNT F protease: inactive

How did O=C(Cc1ccccc1)N/N=C/c1ccc(-c2ccc([N+](=O)[O-])cc2)o1 do in these assays?
Vc quorum ag: inactive; Autofluor counter: inactive; Anthrax LF prot: inactive; BoNT-A LC inh2: inactive; MazF activator: 347.7; BoNT F protease: inactive

What do the screens show for `COCCN1C(=O)COc2ccccc2C1C(=O)Nc1ccc2c(c1)OCCO2` (centres undefined)?
Autofluor counter: inactive; Anthrax LF prot: inactive; BoNT-A LC inh2: inactive; BoNT F protease: inactive

How did O=c1cc2oc3cc(O)c(O)cc3c(-c3ccccc3O)c-2cc1O do in these assays?
Vc quorum ag: inactive; Autofluor counter: inactive; Anthrax LF prot: inactive; BoNT-A LC inh2: inactive; MazF activator: inactive; BoNT F protease: inactive

How did O=C1CC(=O)C(n2cncn2)C(c2c(F)cccc2Cl)C1 (centres undefined) do in these assays?
Vc quorum ag: inactive; Autofluor counter: 22544; Anthrax LF prot: inactive; BoNT-A LC inh2: inactive; MazF activator: inactive; BoNT F protease: inactive

What do the screens show for `CSc1ccc(C(=S)N2CCN(C(c3ccccc3)c3ccccc3)CC2)cc1`?
Vc quorum ag: inactive; Autofluor counter: 25174; Anthrax LF prot: inactive; BoNT-A LC inh2: inactive; MazF activator: inactive; BoNT F protease: inactive

Results for CC(C)Nc1nc(NCc2ccccc2)c2sccc2n1 ?
Vc quorum ag: inactive; Autofluor counter: inactive; Anthrax LF prot: inactive; BoNT-A LC inh2: inactive; BoNT F protease: inactive

How did O=C(NCC1CC1)c1cccs1 do in these assays?
Autofluor counter: inactive; Anthrax LF prot: inactive; BoNT-A LC inh2: inactive; BoNT F protease: inactive

How did COc1nn(CC(=O)N2N=C(C)CC2(O)C(F)F)cc1[N+](=O)[O-] (centres undefined) do in these assays?
Vc quorum ag: inactive; Autofluor counter: inactive; Anthrax LF prot: inactive; BoNT-A LC inh2: inactive; MazF activator: inactive; BoNT F protease: inactive

What do the screens show for `Cc1ccc(CS(=O)(=O)c2cn(CC(=O)N3CCOCC3)c3ccccc23)cc1`?
Vc quorum ag: inactive; Autofluor counter: inactive; Anthrax LF prot: inactive; BoNT-A LC inh2: inactive; MazF activator: inactive; BoNT F protease: inactive

Results for Cc1nn(CC(=O)N2CCN(c3cccc(C(F)(F)F)c3)CC2)c(=O)c2cccn12 ?
Vc quorum ag: inactive; Autofluor counter: inactive; Anthrax LF prot: inactive; BoNT-A LC inh2: inactive; MazF activator: inactive; BoNT F protease: inactive

What do the screens show for `CN(C)c1ccc(C(C#N)c2ccccc2)nn1` (centres undefined)?
Vc quorum ag: inactive; Autofluor counter: inactive; Anthrax LF prot: inactive; BoNT-A LC inh2: inactive; MazF activator: inactive; BoNT F protease: inactive

How did CC(=O)N1CCc2cc(NC(=O)C3(C)CCN3CCc3ccccc3)ccc21 (centres undefined) do in these assays?
Vc quorum ag: inactive; Autofluor counter: inactive; Anthrax LF prot: inactive; BoNT-A LC inh2: inactive; BoNT F protease: inactive

What do the screens show for `CC(/C=N/NC(=O)Cc1cccn1C)=C\c1ccco1`?
Vc quorum ag: inactive; Autofluor counter: 22954; Anthrax LF prot: inactive; BoNT-A LC inh2: inconclusive; MazF activator: inactive; BoNT F protease: inactive

What do the screens show for `Cc1c(N=Cc2cc3c(cc2Cl)OCO3)c(=O)n(-c2ccccc2)n1C`?
Vc quorum ag: inactive; Autofluor counter: 23177; Anthrax LF prot: inactive; BoNT-A LC inh2: inactive; MazF activator: inactive; BoNT F protease: inactive

Results for O=c1ccc(S(=O)(=O)N2CCCC2)cn1Cc1nc(-c2ccc(F)cc2)no1 ?
Vc quorum ag: inactive; Autofluor counter: 57271; Anthrax LF prot: inactive; BoNT-A LC inh2: inactive; MazF activator: inactive; BoNT F protease: inactive

What do the screens show for `O=C(Cc1ccc(S(=O)(=O)N2CCOCC2)s1)N1CCN(S(=O)(=O)c2cccc(Cl)c2)CC1`?
Vc quorum ag: inactive; Autofluor counter: inconclusive; Anthrax LF prot: inactive; BoNT-A LC inh2: inactive; MazF activator: inactive; BoNT F protease: inactive

Results for CC(=O)c1cccc(NC(=O)N2CCC(NC(=O)C3CCCCC3)CC2)c1 ?
Vc quorum ag: inactive; Autofluor counter: inactive; Anthrax LF prot: inactive; BoNT-A LC inh2: inactive; MazF activator: inactive; BoNT F protease: inactive

What do the screens show for `N#C/C(=C\c1ccc(-c2nc3ccccc3s2)o1)C(N)=O`?
Vc quorum ag: inactive; Autofluor counter: inactive; Anthrax LF prot: inactive; BoNT-A LC inh2: inactive; MazF activator: inactive; BoNT F protease: inconclusive

Results for COc1ccc(N2CCN(C(=O)c3ccc(S(=O)(=O)N4CCOCC4)cc3)CC2)cc1 ?
Vc quorum ag: inactive; Autofluor counter: 22765; Anthrax LF prot: inactive; BoNT-A LC inh2: inactive; MazF activator: inactive; BoNT F protease: inactive

How did C=CCNC(=S)N/N=C/c1ccc(OCc2ccccc2Cl)cc1 do in these assays?
Vc quorum ag: inactive; Autofluor counter: 19727; Anthrax LF prot: inactive; BoNT-A LC inh2: inactive; MazF activator: inactive; BoNT F protease: inactive

What do the screens show for `COc1ccc(C)cc1S(=O)(=O)N1CCC(C)CC1`?
Vc quorum ag: inactive; Autofluor counter: 21743; Anthrax LF prot: inactive; BoNT-A LC inh2: inactive; MazF activator: inactive; BoNT F protease: inactive

What do the screens show for `CC(C)CNC(=O)C1C2C=CC(C2)C1C(=O)O` (centres undefined)?
Vc quorum ag: inactive; Autofluor counter: 20356; Anthrax LF prot: inactive; BoNT-A LC inh2: inconclusive; MazF activator: inactive; BoNT F protease: inactive

What do the screens show for `O=c1c2nnn(Cc3ccc(Cl)cc3)c2ncn1Cc1ccc(F)cc1`?
Vc quorum ag: inactive; Autofluor counter: 22862; Anthrax LF prot: inactive; BoNT-A LC inh2: inactive; MazF activator: inactive; BoNT F protease: inactive

Results for O=C(C[C@H]1C/C=C\CCC(=O)OC[C@H]2CCCN2C1=O)NCCO ?
Vc quorum ag: inactive; Autofluor counter: inactive; Anthrax LF prot: inactive; BoNT-A LC inh2: inactive; MazF activator: inactive; BoNT F protease: inactive

What do the screens show for `COC(=O)c1cc2occc2n1Cc1ccc(Cl)cc1`?
Vc quorum ag: inactive; Autofluor counter: 22264; Anthrax LF prot: inactive; BoNT-A LC inh2: inactive; MazF activator: inactive; BoNT F protease: inactive

Results for Cc1cc(C)n2nc(CC(=O)NC3CCCCCC3)nc2n1 ?
Vc quorum ag: inactive; Autofluor counter: 19846; Anthrax LF prot: inactive; BoNT-A LC inh2: inactive; MazF activator: inactive; BoNT F protease: inactive

From PubChem BioAssay
